{"source": "PubChem BioAssay (NCI)", "note": "This is part of a sample that, as a whole, favours compounds with a hit. Of some 83,000 tested, about 20% had one in any assay.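 The endpoint reported here, percent growth, reads 100 for growth as untreated, 0 for no net growth and -100 for all cells dead.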 Calls of active or inactive are those of the source. The calls were made as follows: active = growth percent below 10; inactive = the rest.", "data": [{"tested_on": "SK-MEL-5 melanoma", "test": "NCI-60 one-dose screen, 48 h (100 = growth as untreated, 0 = no growth, -100 = all killed)", "conditions": "10 µM unless noted", "values": [{"smiles": "Clc1ccc(CSC(Cn2ccnc2)c2ccc(Cl)cc2Cl)cc1", "note": "(stereo unspecified)", "growth": "-9.89% (active)"}, {"smiles": "C=CC1=C[C@@H]2[C@@H]3O[C@]4(CC[C@H](O4)[C@@H](C)C[C@@H](O)C3=O)C[C@H](O)C3=NCC[C@@]32CC1", "growth": "-90.2% (active)"}, {"smiles": "COC1CC2c3ccccc3C1C(C)=[N+]2C", "note": "(stereo unspecified)", "growth": "106% (inactive)"}, {"smiles": "Cc1cc(N(CCCl)CCCl)ccc1C=Nc1ccc(-c2csc(Cc3ccccc3)n2)cc1", "growth": "84.1% (inactive)"}, {"smiles": "N/C(=N/N=C/c1ccncc1)N[N+](=O)[O-]", "growth": "103% (inactive)"}, {"smiles": "CCN1C(=O)C(=C/C=C/c2ccccc2)C(=O)N(CC)C1=O", "growth": "89.8% (inactive)"}, {"smiles": "CC(=O)O[C@H](C[C@H](C(C)C)N(C)C(=O)[C@@H](NC(=O)[C@H]1CCCCN1C)C(C)C)c1cccc(C(=O)N[C@@H](Cc2ccccc2)C[C@H](C)C(=O)O)n1", "growth": "-39.2% (active)"}]}, {"tested_on": "UACC-62 melanoma", "test": "NCI-60 one-dose screen, 48 h (100 = growth as untreated, 0 = no growth, -100 = all killed)", "conditions": "10 µM unless noted", "values": [{"smiles": "ClCCN(CCCl)Cc1ccc(Nc2ccnc3cc(Cl)ccc23)cc1", "growth": "26.8% (inactive)"}, {"smiles": "N#CCCNc1ccccc1", "growth": "117% (inactive)"}, {"smiles": "C[C@]12CCc3sc(NCCc4ccccc4)nc3C1=CC[C@@H]1[C@@H]2CC[C@]2(C)C(=O)CC[C@@H]12", "growth": "75.6% (inactive)"}, {"smiles": "Cc1cnc(/C=C/C(=O)O)cc1-c1cc2c(cc1C)C(C)(C)CCC2(C)C", "growth": "65.8% (inactive)"}, {"smiles": "C[C@@H]1CCC2[C@@H](C)[C@H](OC(=O)CCC(=O)NCCNC(=O)Cc3cc(=O)oc4cc(N(C)C)ccc34)O[C@@H]3O[C@]4(C)CC[C@@H]1C23OO4", "note": "(stereo partly specified)", "growth": "31.7% (inactive)"}, {"smiles": "CCN(CCO)C(Cc1ccccc1)c1ccccc1", "note": "(stereo unspecified)", "growth": "107% (inactive)"}, {"smiles": "CC1=C2[C@@H](CC1)[C@]1(C)O[C@@](C(C)C)(C[C@H]1O)[C@H]2OC(=O)C1CC1c1ccccc1", "note": "(stereo partly specified)", "growth": "75.6% (inactive)"}, {"smiles": "COC(=O)[C@@H](C)C[C@H](Cc1ccccc1)NC(=O)c1nc([C@@H](C[C@H](C(C)C)N(C)C(=O)[C@@H](NC(=O)[C@H]2C[C@H](O)CCN2C)C(C)C)OC(C)=O)sc1C(C)C", "growth": "31.3% (inactive)"}, {"smiles": "COc1cc(C=Nc2cc(Cl)cc(Cl)c2)ccc1N(CCCl)CCCl", "growth": "82.9% (inactive)"}, {"smiles": "COC(=O)[C@@H](C)C[C@H](Cc1ccccc1)NC(=O)c1csc([C@@H](C[C@H](C(C)C)N(C)C(=O)[C@@H](NC(=O)[C@H]2CCCN2C)C2CC2)OC(C)=O)n1", "growth": "41.2% (inactive)"}, {"smiles": "NC(=S)c1cn(C2OC(CO)C(O)C2O)c2ncnc(N)c12", "note": "(stereo unspecified)", "growth": "-77.1% (active)"}, {"smiles": "O=C(N/N=C/c1ccc(N(CCCl)CCCl)cc1)c1cccc2ccccc12", "growth": "46.5% (inactive)"}, {"smiles": "Oc1ccc2c3c1OC1[C@@H](O)CC[C@@]4(O)[C@@H](C2)N(CC2CCC2)CC[C@]314", "note": "(stereo partly specified)", "growth": "108% (inactive)"}, {"smiles": "CCOC(=O)[C@@H](C)C[C@H](Cc1ccccc1)NC(=O)c1csc([C@@H](C[C@H](C(C)C)N(C)C(=O)[C@@H](NC(=O)[C@H]2C[C@H](O)CCN2C)C(C)C)OC(C)=O)n1", "growth": "38.4% (inactive)"}, {"smiles": "COC(=O)C12CC(NC(=O)c3csc([C@@H](C[C@H](C(C)C)N(C)C(=O)[C@@H](NC(=O)[C@H]4CCCCN4C)C(C)C)OC(C)=O)n3)(C1)C2", "growth": "37.2% (inactive)"}, {"smiles": "COC(=O)[C@@H](C)C[C@H](Cc1ccccc1)NC(=O)c1csc([C@@H](C[C@H](C(C)C)N(C)C(=O)[C@H](C)NC(=O)[C@H]2CCCCN2C)OC(C)=O)n1", "growth": "28.4% (inactive)"}, {"smiles": "O=C(CCCCCNC1=CC(=O)c2ccccc2C1=O)NCCC[Te]c1ccccc1", "growth": "-27.7% (active)"}, {"smiles": "CC(=O)O[C@H](C[C@H](C(C)C)N(C)C(=O)[C@@H](NC(=O)[C@H]1CCCCN1C)C(C)(C)C)c1nc(C(=O)N[C@@H](Cc2ccccc2)C[C@H](C)C(=O)O)cs1", "growth": "26.2% (inactive)"}, {"smiles": "COc1ccc(/C=C\\c2cc(OC)c(OC)c(OC)c2)cc1OCC(=O)Nc1nc2ccc(F)cc2s1", "growth": "32.4% (inactive)"}, {"smiles": "COc1ccc(C(=O)c2cc(OC)c(OC)c(OC)c2)cc1OC(C)=O", "growth": "38.9% (inactive)"}, {"smiles": "C[C@]12C[C@@H](CO)[C@H](O)C[C@@H]1CC[C@@H]1[C@@H]2CC[C@]2(C)[C@@H](O)CC[C@@H]12", "growth": "106% (inactive)"}, {"smiles": "N#CC1(C#N)C(c2ccc(N(CCCl)CCCl)cc2)OC23CCCCC2C1(C#N)C(=N)O3", "note": "(stereo unspecified)", "growth": "53.2% (inactive)"}, {"smiles": "O=[N+]([O-])c1ccc([Se]C2CCCCC2Cl)c([N+](=O)[O-])c1", "note": "(stereo unspecified)", "growth": "72.2% (inactive)"}, {"smiles": "COc1ccc(-n2c(C)nc3cc(OC)c(OC)cc3c2=O)cc1OC", "growth": "104% (inactive)"}]}]}
